Here are results for 70 compounds from PubChem BioAssay AID1722 (National Center for Advancing Translational Sciences (NCATS), 2009).

The whole screen tested about 290,000 compounds, of which fewer than 10 were called active. Calls follow the shape of the full dose curve. These entries were drawn from the full list.

Pyruvate kinase (Leishmania mexicana), sequence (Q27686 whole entry, looked up): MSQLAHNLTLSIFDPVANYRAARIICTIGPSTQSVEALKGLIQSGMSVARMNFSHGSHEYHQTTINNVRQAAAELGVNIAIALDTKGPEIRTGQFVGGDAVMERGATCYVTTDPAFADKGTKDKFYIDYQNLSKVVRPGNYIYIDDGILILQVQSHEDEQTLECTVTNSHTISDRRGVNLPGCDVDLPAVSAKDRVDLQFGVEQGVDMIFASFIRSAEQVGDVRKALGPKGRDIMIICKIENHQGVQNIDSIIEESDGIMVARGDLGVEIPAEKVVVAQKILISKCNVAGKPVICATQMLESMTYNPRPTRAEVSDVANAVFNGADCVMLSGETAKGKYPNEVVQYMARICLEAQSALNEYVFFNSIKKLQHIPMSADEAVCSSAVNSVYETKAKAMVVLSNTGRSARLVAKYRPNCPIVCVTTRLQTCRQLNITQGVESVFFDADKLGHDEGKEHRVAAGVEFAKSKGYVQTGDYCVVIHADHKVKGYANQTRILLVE

The assay concerns the target Pyruvate kinase (Leishmania mexicana) (UniProt Q27686). Nature of the assay: qHTS Assay for Activators of Leishmania Mexicana Pyruvate Kinase (LmPK). To be noted: purified LmPK, Kinase-Glo ATP luminescence, 1 h; series mostly up to 57.5 µM; activity change, negative = inhibition: at the top concentration. The source says:
NIH Chemical Genomics Center [NCGC] Malcolm Walkinshaw, Hugh Morgan, Linda Gilmore University of Edinburgh, UK MLPCN Grant: 1 R03 MH085697-01 NCGC Assay Overview: Pyruvate kinase (L. Mexicana) (LmPK) enzyme was supplied as a highly purified (>95% pure) sulphate-free preparation from University of Edinburgh, UK and assayed for its ability to generate ATP from ADP using phosphoenolpyruvate (PEP) as a substrate. ATP generation was detected in a coupled reaction by luciferase-mediated luminescence, an ATP-dependent process. Pyruvate kinase substrates, PEP and ADP, were present in the assay at Km and approximately 10-fold below Km respectively. The enzyme was assayed at an intermediate level of activity to screen for both inhibitors and activators.
NCGC Assay Protocol Summary: Three uL of enzyme mix (kept on ice) in assay buffer (50 mM Imidazole pH7.2, 50 mM KCl, 7 mM MgCl2, 0.01% Tween 20, 0.05% BSA) containing PEP (0.5 mM final concentration) and LmPK (0.1 nM final concentration) was dispensed into white solid bottom 1,536 well microtiter plates. 23 nL of compound were delivered by a pin tool and 1 uL of ADP mix in assay buffer (r.t; 0.1 mM final ADP concentration) was added. Plates were incubated at room temperature for 1 hour. Two uL of detection mix (Kinase-Glo, Promega; at 4 degree Celsius protected from light) was added and luminescence read by a ViewLux (Perkin Elmer) at 1 second exposure/plate. Data were normalized to the uninhibited and AC100 inhibition (no enzyme). To monitor activation, the first column contained a five-fold concentration of LmPK (0.5 nM).
For orientation: In qHTS, concentration-response curves come from the screen itself.
As to `COc1ccc(C(=O)NC(=S)N2CCCCC2c2cccnc2)cc1OC` (stereo not given), the “activity change, negative = inhibition” value is -68.1% (inactive).

Regarding `CN(C)N=Nc1ccc2nc[nH]c2c1`, the “activity change, negative = inhibition” value is -49.1% (inactive). Take `CC(=O)Nc1ccc(/C=C/C(=O)c2ccccc2)cc1`: the “activity change, negative = inhibition” value is -55.2% (inactive). Turning to `COc1ccccc1OCc1nc2ccccc2s1`, the “activity change, negative = inhibition” value is -84.8% (inactive).

Take `Oc1ccccc1/C=N/n1c(-c2cccs2)n[nH]c1=S`: the “activity change, negative = inhibition” value was -30.4% (inactive). For the compound `O=C(Oc1ccc(-c2nc(-c3ccccn3)no2)cc1)c1ccccc1`, the “activity change, negative = inhibition” value is -37.7% (inactive). Consider `O=c1[nH]c2ccccc2n2c(-c3ccccc3)nnc12`, for which the “activity change, negative = inhibition” value was -74.5% (inactive).

As to `O=[N+]([O-])c1ccc2oc(-c3cccc(O)c3)nc2c1`, the “activity change, negative = inhibition” value is -33.8% (inactive). On to `S=c1[nH]nc2c3c4c(sc3ncn12)CCCC4`, for which the “activity change, negative = inhibition” value is -57.3% (inactive). `CCOC(=O)c1sc(NC(=O)c2ccncc2)nc1C`: the “activity change, negative = inhibition” value was -37.2% (inactive). Regarding `Cn1c(-c2ccco2)nc2cc3ccccc3cc21`, the “activity change, negative = inhibition” value is -80.5% (inactive). In the case of `O=c1[nH]c(CCl)nc2cc(-c3ccc(Cl)cc3)sc12`, the “activity change, negative = inhibition” value is -30.2% (inactive).

Consider `O=C(Nc1ccc(C(=O)O)c(O)c1)c1ccccc1`, for which the “activity change, negative = inhibition” value was -55.6% (inactive).

Consider `CC(=O)N(C1=C(Cl)C(=O)c2ccccc2C1=O)c1ccc(C(=O)O)cc1`, for which the “activity change, negative = inhibition” value was -97.8% (inactive). Consider `O=c1c2c(nc3n1CCCCC3)sc1c(O)cccc12`, for which the “activity change, negative = inhibition” value was -38.8% (inactive). Next, `Cc1cc(NC(=O)Nc2ccccc2[N+](=O)[O-])no1`: -30.1% (inactive). The same measure for `COc1ccc(-c2cn3ccsc3n2)cc1`: -44.3% (inactive); for `CCC(=O)Nc1ccc(C(=O)Nc2cccc(OC)c2)cc1`: -41% (inactive); for `O=c1oc2ccccc2cc1-c1cn(-c2ccccc2)c(=S)[nH]1`: -52.2% (inactive).

Regarding `S=c1[nH]cc(-c2ccc(Cl)cc2)n1-c1ccccc1`, the “activity change, negative = inhibition” value was -27% (inactive). `Cc1ccnc(NC(=O)c2ccoc2C)c1`: the “activity change, negative = inhibition” value is -80.2% (inactive). On to `CCCCSc1nnc2c(n1)OC=Nc1ccccc1-2`, for which the “activity change, negative = inhibition” value is -36.3% (inactive).

`O=C(Nc1nnc(C2CC2)s1)c1ccccn1`: the “activity change, negative = inhibition” value is -63.9% (inactive). The same measure for `COc1ccccc1N=Cc1c(O)c2ccccc2oc1=O`: -40.9% (inactive); for `Cc1nonc1C(=O)N/N=C/c1ccc(O)cc1`: -87.7% (inactive). `CC(C)Oc1ccc(CCc2n[nH]c(=S)n2Cc2ccccc2)cc1`: the “activity change, negative = inhibition” value was -41.2% (inactive). Next, `CCc1n[nH]c(=S)n1/N=C/c1c[nH]c2ccc(Br)cc12`: -58.2% (inactive); `COc1cc(OC)c(C(=O)Nc2ccc(N(C)C)cc2)cc1OC`: -38.5% (inactive). Consider `CC(C)c1ccc(Nc2ncccc2C#N)cc1`, for which the “activity change, negative = inhibition” value is -45.8% (inactive).

Regarding `O=C(Nc1cccc2ccccc12)c1onc2c1CCCC2`, the “activity change, negative = inhibition” value is -58.3% (inactive). For the compound `CN(C)c1nc(=Nc2cccc(Cl)c2)ss1`, the “activity change, negative = inhibition” value was -52.9% (inactive). For the compound `Oc1ccc(N=Nc2nccs2)c(O)c1`, the “activity change, negative = inhibition” value was -62.3% (inactive).

On to `CCc1nnc(NS(=O)(=O)c2ccc(N=Cc3c(C)[nH]n(-c4ccc(C)cc4)c3=O)cc2)s1`, for which the “activity change, negative = inhibition” value was -44.9% (inactive).

With `Cc1ccc(NC(=O)c2sccc2C)cc1[N+](=O)[O-]`, the “activity change, negative = inhibition” value was -43.8% (inactive). Turning to `Cc1cc(C(=O)COC(=O)C2CC2)c(C)n1-c1ccc(F)cc1`, the “activity change, negative = inhibition” value is -45.2% (inactive). Next, `CCCCCC(=O)NC(=S)NNC(=O)c1ccc([N+](=O)[O-])cc1`: -63.3% (inactive). With `COC(=O)c1ccc(NCC(=O)c2ccccc2)cc1`, the “activity change, negative = inhibition” value is -53.5% (inactive). Next, `N/C(=N\OC(=O)c1ccc([N+](=O)[O-])cc1)c1ccccn1`: -64.5% (inactive); `CCOc1ccc(NC(=O)Nc2cc(C)ccc2OC)cc1`: -31.1% (inactive). `COc1ccccc1C(=O)Nc1ccc(NC(=O)c2ccco2)c(C)c1`: the “activity change, negative = inhibition” value was -73.8% (inactive). As for `O=c1oc2cc(O)ccc2cc1-c1ccc(F)cc1`, the “activity change, negative = inhibition” value is -57% (inactive). On to `CC(OC(=O)c1ccc2ccccc2n1)C(=O)c1ccccc1` (stereo not given), for which the “activity change, negative = inhibition” value is -32.6% (inactive). With `Nc1[nH][nH]c(=O)c1N=Nc1ccc2c(c1)OCO2`, the “activity change, negative = inhibition” value was -30.8% (inactive). As for `Cc1ccc(OCc2n[nH]c(=S)n2-c2ccccc2)cc1`, the “activity change, negative = inhibition” value was -49.9% (inactive). Next, `O=C(/C=C/c1ccc(N2CCOCC2)cc1)c1ccccc1`: -38.4% (inactive); `O=C1Nc2ccc(Br)cc2/C1=N/N=C/C1=C(N2CCOCC2)C(=C\c2ccccc2)/CC1`: -66.7% (inactive); `COc1ccc(C(=O)C[n+]2ccc(N)c(C)c2C)cc1`: -74.2% (inactive). For the compound `S=c1[nH]nc(COc2ccccc2)n1-c1ccccc1`, the “activity change, negative = inhibition” value is -45.1% (inactive).

As to `COc1ccc(C(CC(=O)c2ccccc2)S(=O)(=O)c2ccccc2)cc1` (stereo not given), the “activity change, negative = inhibition” value is -33.8% (inactive).

For `S=c1[nH]nc(CSCc2ccc(Cl)cc2Cl)n1-c1ccccc1`, the “activity change, negative = inhibition” value is -42.5% (inactive).

In the case of `C(=N\Nc1ccc2ccccc2n1)/c1ccc2c(c1)OCO2`, the “activity change, negative = inhibition” value was -46.9% (inactive). Next, `Cc1ccc(-n2c(-c3ccc(Cl)cc3)n[nH]c2=S)cc1`: -95.3% (inactive); `O=c1c(-c2ccccc2)coc2cc(O)ccc12`: -57.5% (inactive).

For the compound `CN(C)c1ccc(Nc2c3c4c(cccc4n(C)c2=O)C(=O)c2ccccc2-3)cc1`, the “activity change, negative = inhibition” value was -37.4% (inactive). With `COc1ccc(-c2cn(-c3ccc(OC)cc3)c(=S)[nH]2)cc1`, the “activity change, negative = inhibition” value was -19.8% (inactive). Regarding `O=C(CSC(=S)N1CCOCC1)c1ccccc1`, the “activity change, negative = inhibition” value is -54.1% (inactive). Next, `CSc1ccc(/C=N/NC(=O)c2cccc(Cl)c2)cc1`: -33.4% (inactive); `COc1ccc(-c2nc(-c3ccccc3)no2)c(OC)c1`: -71.5% (inactive); `Cc1cccc(NC(=O)/C=C/c2ccc3c(c2)OCO3)n1`: -36.4% (inactive). Regarding `O=C(Nc1ccc(Cl)cn1)c1ccc2c(c1)OCCO2`, the “activity change, negative = inhibition” value was -65.4% (inactive). As for `Cc1c(Cl)cccc1NC(=O)Nc1ccc(C(=O)N2CCCC2)cc1`, the “activity change, negative = inhibition” value is -31.5% (inactive).

`Cc1cccc(/C(N)=N/OC(=O)c2ccccc2Cl)c1`: the “activity change, negative = inhibition” value is -95.3% (inactive).

With `CN=C1C=C/C(=N/N=c2\ccn(O)cc2C)C=C1C`, the “activity change, negative = inhibition” value is -51.9% (inactive). Regarding `COc1cccc(/C=C/c2ccc3ccccc3n2)c1OC(C)=O`, the “activity change, negative = inhibition” value is -74% (inactive). As for `Cc1n[nH]c(=O)nc1N/N=C/c1cccs1`, the “activity change, negative = inhibition” value is -58.4% (inactive). Turning to `COc1ccc(-n2c(-c3ccc(OC)c(OC)c3)n[nH]c2=S)cc1`, the “activity change, negative = inhibition” value was -68.7% (inactive). For `c1csc(-c2nc(-c3ccncc3)no2)c1`, the “activity change, negative = inhibition” value is -41.6% (inactive). As to `Cc1ccn2cc(-c3nonc3C)cc2c1`, the “activity change, negative = inhibition” value was -33.1% (inactive). For the compound `COc1cc(SC)ccc1C(=O)Nc1nc(C)cs1`, the “activity change, negative = inhibition” value was -60.5% (inactive). Take `O=c1c2ccccc2cnn1Cc1n[nH]c(=S)n1-c1ccccc1F`: the “activity change, negative = inhibition” value was -48.1% (inactive).
